Among all 220,000 compounds or so, about 2,000 (0.91%) were called active. About 2% were inconclusive and are not listed. No stated cut-off is given here; in the data, inconclusive means inhibition above about 80% without an active follow-up result; inactive means below that; test concentration not stated here. Not all results are given here. Potency and affinity values are given separately.
Test: M. tuberculosis H37Rv growth inhibitors, H37Rv strain (AID 1626);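 further: bacteria incubated seven days before Alamar blue readout; 0% = bacteria only wells and 100% = bacteria with antibiotic wells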
Conditions: stronger effect = higher value, concentration not given here
For `COC(=O)c1cc(OC)c(OC)cc1NC(=O)c1cccnc1`, the inhibition was 4.7% (inactive).
With `CCCOc1c(Cl)cc(C(=O)NC)cc1OC` the inhibition was 12% (inactive).
With `COC(=O)CC1C(=O)NCCN1C(=O)c1sc2ccccc2c1Cl` (stereo not drawn) the inhibition was -9.23% (inactive).
With `O=C(COC(=O)Cc1ccccc1F)Nc1ccc(Cl)cn1` the inhibition was -6.09% (inactive).
In the case of `COc1ccc(S(=O)(=O)c2cnc3ccc(OC)cc3c2N2CCC3(CC2)OCCO3)cc1`, the inhibition is reported as 9.48% (inactive).
In the case of `CCOc1ccc2ncc(S(=O)(=O)c3ccccc3)c(N3CCC4(CC3)OCCO4)c2c1`, the inhibition is reported as -1.36% (inactive).
In the case of `Cc1ccc(N2C(=O)[C@@H]3[C@H](C2=O)C2c4ccccc4C=NN2[C@@H]3C(=O)c2ccc(Cl)cc2)cc1` (stereo partly drawn), the inhibition is reported as 8.72% (inactive).
In the case of `Cc1ccc(-n2cc(-c3ccc([N+](=O)[O-])cc3)[nH]c2=S)c(C)c1`, the inhibition is reported as 3.47% (inactive).
In the case of `Cc1ccc(C(=O)CSc2ccccn2)cc1`, the inhibition is reported as -3.3% (inactive).
For `O=C(O)c1ccnc(SCC(=O)c2ccccc2)c1`, the inhibition was -4.56% (inactive).
For `CCC(CC)C(=O)Nc1cc([N+](=O)[O-])ccc1Cl`, the inhibition was 5.59% (inactive).
With `O=C(CCCC(=O)OCC(Cl)=C(Cl)Cl)Nc1ccccc1F` the inhibition was -0.28% (inactive).
With `CCOC(=O)c1ccccc1Nc1cn(C(C)=O)c2ccccc12` the inhibition was 3.14% (inactive).
In the case of `CC(=O)N(c1ccc(Cl)cc1)c1cn(C(C)=O)c2ccccc12`, the inhibition is reported as 11.9% (inactive).
For `O=Cc1[nH]c2ccccc2c1N(C(=O)CCl)c1ccc([N+](=O)[O-])cc1`, the inhibition was -1.28% (inactive).
For `COC(=O)c1cn(C(=O)c2ccc(Cl)cc2)c2ccccc12`, the inhibition was -3.26% (inactive).
For `CC(=O)n1cc(Nc2ccccc2C(=O)O)c2ccccc21`, the inhibition was -4.19% (inactive).
In the case of `CC(=O)n1cc(Nc2ccc([N+](=O)[O-])cc2)c2ccccc21`, the inhibition is reported as 3.13% (inactive).
With `COc1ccccc1N(C(=O)CCl)c1cn(C(C)=O)c2ccccc12` the inhibition was 42.8% (inactive).
With `CC(=O)n1cc(-c2ccncc2)c2ccccc21` the inhibition was 8.31% (inactive).
With `CC(NC(=O)COC(=O)C1CSC2(C)CCC(=O)N12)C12CC3CC(CC(C3)C1)C2` (stereo not drawn) the inhibition was -1.31% (inactive).
In the case of `O=C(CN1CCN(Cc2ccccc2)CC1)N/N=C/c1ccccc1F`, the inhibition is reported as -1.58% (inactive).
In the case of `Cn1cc(CNCc2cn(C)nc2-c2ccc(C3CCCCC3)cc2)cn1`, the inhibition is reported as 8.48% (inactive).
For `COc1ccc(C(=O)c2ccc(Cl)cc2)cc1`, the inhibition was 6.37% (inactive).
For `CCOC(=O)C1CCN(S(=O)(=O)c2ccc(-n3cnnn3)c(C)c2)CC1`, the inhibition was -3.24% (inactive).
With `O=C(COC(=O)c1ccc(Cl)nc1)NCc1ccco1` the inhibition was -2.82% (inactive).
For `Clc1cccc(Cl)c1Cn1nnc(N2CCCC2)n1`, the inhibition was -4.55% (inactive).
For `O=C(CCCn1c(SCC(=O)c2ccc(Cl)cc2)nc2ccccc2c1=O)NCc1ccco1`, the inhibition was -0.03% (inactive).
With `Cc1cc(C)c2cc(C)c(SCC(=O)NCc3ccco3)nc2c1` the inhibition was -6.87% (inactive).
For `CCc1ccccc1NC(=S)N1CCNC(=O)C1CC(=O)OC` (stereo not drawn), the inhibition was 3.01% (inactive).
In the case of `Cc1ccc(NC2=C(Cl)C(=O)OC2OC(C)C)cc1` (stereo not drawn), the inhibition is reported as -6.44% (inactive).
With `CCN(CC)S(=O)(=O)c1ccc(N2CCOCC2)c(NC(=O)c2ccc(NC(C)=O)cc2)c1` the inhibition was -0.34% (inactive).
With `CCCCN1/C(=C/c2ccc3ccccc3[n+]2CC)Sc2ccccc21` the inhibition was -5.31% (inactive).
With `CC(=S)/C=C1\Sc2ccccc2N1C` the inhibition was -6.98% (inactive).
With `NC(=O)C1=NOC(CNc2ncc(C(F)(F)F)cc2Cl)C1` (stereo not drawn) the inhibition was -9.36% (inactive).
With `CCN(CC)S(=O)(=O)c1ccc(C(=O)N2CCc3ccccc32)cc1` the inhibition was -0.89% (inactive).
With `O=C(/C=C/c1ccccc1)NCc1cccnc1` the inhibition was -0.63% (inactive).
In the case of `COc1c(C)cc(Br)cc1C(=O)Nc1ccccc1N1CCN(C(=O)c2ccccc2)CC1`, the inhibition is reported as 19.8% (inactive).
In the case of `O=C(Nc1ccccc1N1CCN(C(=O)c2ccccc2)CC1)c1cc(Br)ccc1Cl`, the inhibition is reported as 8.71% (inactive).
For `Cc1[nH]n(C2=NCCS2)c(=O)c1N=Nc1ccccc1`, the inhibition was 2.69% (inactive).
For `Cc1cc(C)n2[nH]c(=O)c(N=Nc3cccc(C(F)(F)F)c3)c2n1`, the inhibition was 46.9% (inactive).
For `CN(c1ccccc1C(=O)N1CCN(Cc2ccc3c(c2)OCO3)CC1)S(C)(=O)=O`, the inhibition was -0.54% (inactive).
In the case of `COc1ccc(NC(=O)CCC(=O)OCc2ccc(C(=O)Oc3ccc(Cl)cc3)cc2)cc1`, the inhibition is reported as 23.3% (inactive).
In the case of `O=C(CCC(=O)OCc1cccc(C(=O)Oc2ccccc2)c1)Nc1cccc2ccccc12`, the inhibition is reported as 4.16% (inactive).
With `CC(C)(C)Nc1c([N+](=O)[O-])c(=O)sc2ccccc12` the inhibition was -10.8% (inactive).
With `NC(=O)C1CCN(C(=O)c2ccc3c(=O)n(Cc4ccco4)c(SCC(=O)c4ccccc4)nc3c2)CC1` the inhibition was -1.82% (inactive).
For `CN(CCO)c1nc(N)c(C#N)c(CC#N)c1C#N`, the inhibition was -7.58% (inactive).
In the case of `CCOc1ccccc1N1CCN(CC(=O)NC(=O)NCc2ccco2)CC1`, the inhibition is reported as -1.18% (inactive).
For `COc1ccc(NC(=O)N2CCCCCC2)c(OC)c1`, the inhibition was -4.07% (inactive).
For `Cn1c(N)c(C(=O)COC(=O)c2cnc(Cl)c(Cl)c2)c(=O)n(C)c1=O`, the inhibition was -6.46% (inactive).
In the case of `CC(C)Cn1c(N)c(C(=O)COC(=O)c2ccc(Cl)cc2)c(=O)n(C)c1=O`, the inhibition is reported as 11.4% (inactive).
In the case of `COc1ccccc1CNc1nc2nc3c(c(=O)n2[nH]1)CCC3`, the inhibition is reported as 0.1% (inactive).
In the case of `O=c1c2c(nc3nc(NCc4cccc(Cl)c4)[nH]n13)CCC2`, the inhibition is reported as 2.7% (inactive).
In the case of `CCOc1ccccc1CNc1nc2nc3c(c(=O)n2[nH]1)CCC3`, the inhibition is reported as -2.76% (inactive).
With `O=c1c2c(nc3nc(NCc4ccccc4Cl)[nH]n13)CCC2` the inhibition was -14.3% (inactive).
With `O=C(CO/N=C/c1ccccc1OC(F)F)NCc1ccco1` the inhibition was -2.9% (inactive).
With `O=S(=O)(c1ccc(Cl)nc1)N1CCN(c2ncccn2)CC1` the inhibition was -8.21% (inactive).
In the case of `CN(C)CCCNc1ncc(C(F)(F)F)cc1Cl`, the inhibition is reported as 4.38% (inactive).
For `CC1=C(C(=O)Nc2ccc(C)cc2C)C(c2ccc(Cl)cc2)n2nc(C(=O)OC(C)C)nc2N1` (stereo not drawn), the inhibition was 5.54% (inactive).
With `CN(C)CCNC(=O)/C(=C/c1ccc(-c2ccc(Cl)cc2)o1)NC(=O)c1ccccc1` the inhibition was 10.2% (inactive).
In the case of `CN(C)CCCNC(=O)/C(=C\c1ccc(-c2cccc([N+](=O)[O-])c2)o1)NC(=O)c1ccccc1`, the inhibition is reported as -5.38% (inactive).
With `CN(C)CCCNC(=O)/C(=C\c1ccc(-c2ccc(Br)cc2)o1)NC(=O)c1ccccc1` the inhibition was 6.54% (inactive).
With `CN(C)CCNC(=O)/C(=C/c1ccc(-c2cccc(Cl)c2)o1)NC(=O)c1ccccc1` the inhibition was 5.87% (inactive).
In the case of `COC(=O)C1=C(c2cc3ccccc3s2)C[C@@H]2CC[C@H]1N2C(=O)NCCCOC(C)C`, the inhibition is reported as -2.33% (inactive).
In the case of `Cc1cccc(/N=C/c2c(C)[nH]n(-c3ccccc3)c2=O)n1`, the inhibition is reported as -10.6% (inactive).
With `O=C(Cn1nc(CNc2ccc(Cl)cc2)[n+]2c1CCCCC2)c1ccccc1` the inhibition was 9.42% (inactive).
For `O=C(Cn1nc(CNc2ccc(Br)cc2)[n+]2c1CCCCC2)c1ccc([N+](=O)[O-])cc1`, the inhibition was 28.2% (inactive).
In the case of `COC(=O)CN1C(=O)[C@@H]2[C@H](C1=O)[C@@H]1CC(C(=O)OC)=C[C@@H](C(=O)OC)[C@@H]3C1=C(C(=O)[C@@]3(C)NC(=O)c1ccccc1)[C@@H]2C`, the inhibition is reported as -6.86% (inactive).
In the case of `CS(=O)(=O)N(CCc1ccccc1)CC(=O)NCc1ccccc1Cl`, the inhibition is reported as 6% (inactive).
In the case of `COc1ccc(CSc2nnc(C)n2N)cc1Br`, the inhibition is reported as -9.64% (inactive).
With `COc1cc(/C=C(\NC(C)=O)C(=O)NC(C)(C)C)ccc1OC(C)=O` the inhibition was -3% (inactive).
For `CCOC(=O)CSc1nc(C)cc(C)c1C#N`, the inhibition was -7.74% (inactive).
For `COC(=O)CSc1nc(N)c(C#N)c(-c2ccc(O)cc2)c1C#N`, the inhibition was -2.05% (inactive).
In the case of `COC(=O)CSc1nc(N)c(C#N)c(C(C)C)c1C#N`, the inhibition is reported as 0.87% (inactive).
With `CCCOC(=O)CSc1nc(N)c(C#N)c(CC)c1C#N` the inhibition was -6.1% (inactive).
With `COc1ccc(N(CC(=O)Nc2c(C)n(C)n(-c3ccccc3)c2=O)S(=O)(=O)c2ccc(F)cc2)cc1` the inhibition was -0.85% (inactive).
In the case of `CC(C)OC(=O)CSc1nnc(-c2cnccn2)n1-c1ccccc1`, the inhibition is reported as -8.06% (inactive).
For `CC(NC(=S)Nc1ccc([N+](=O)[O-])cc1)c1ccncc1` (stereo not drawn), the inhibition was 2.79% (inactive).
With `CC(C)(C)Nc1nc(SCc2ccccc2)nc(N2CCOCC2)n1` the inhibition was 1.1% (inactive).
In the case of `O=C(NCc1ccco1)C(=O)NCC1OCCN1S(=O)(=O)c1ccc(F)cc1` (stereo not drawn), the inhibition is reported as 0.03% (inactive).
In the case of `Nc1c2c(nc3ccc(Br)cc13)N(c1ccccc1)CC2`, the inhibition is reported as 14.3% (inactive).
With `Nc1c2c(nc3ccccc13)N(C1CCCCC1)CC2` the inhibition was 1.71% (inactive).
With `CCOC(=O)c1cnn(-c2nc3c(C)cccc3s2)c1C` the inhibition was -7.79% (inactive).
With `COC(=O)c1cnn(-c2nc3c(C)cccc3s2)c1C` the inhibition was -0.32% (inactive).
For `O=C(O)COCc1nc2ccccc2s1`, the inhibition was 0.38% (inactive).
With `CCCC(=O)N1CCN(c2ccc(NC(=O)c3cc4ccccc4o3)cc2Cl)CC1` the inhibition was 11% (inactive).
In the case of `CC(=O)N1CCN(c2ccc(NC(=O)c3ccc(N4CCCC4)c([N+](=O)[O-])c3)cc2Cl)CC1`, the inhibition is reported as 44.6% (inactive).
With `O=C(Nc1ccc(N2CCOCC2)c(Cl)c1)c1ccc(Br)o1` the inhibition was 5.36% (inactive).
In the case of `O=C(Nc1cccc(Cl)c1N1CCCCC1)c1ccc(N2CCOCC2)c([N+](=O)[O-])c1`, the inhibition is reported as 2.9% (inactive).
With `CCCC(=O)N1CCN(c2ccc([N+](=O)[O-])cc2Cl)CC1` the inhibition was 6.77% (inactive).
With `CCCC(=O)N1CCN(c2ccc(NC(=O)c3ccc(Br)o3)cc2)CC1` the inhibition was -2.24% (inactive).
With `CCCC(=O)N1CCN(c2ccc(NC(=O)c3ccco3)cc2)CC1` the inhibition was -4.48% (inactive).
For `O=C(Nc1cccc(Cl)c1N1CCOCC1)c1ccc([N+](=O)[O-])o1`, the inhibition was 1.19% (inactive).

Source: PubChem BioAssay AID1626 (SRMLSC, 2009)
